Source: PubChem (National Center for Advancing Translational Sciences (NCATS))
Rows were chosen to be rich in hits. Some 2.6% of all compounds tested hit in one or more screens of this group.
S2 tox – cell viability loss in ATXN counter-screen; S2 cells (HEK-293 line with an ATXN2-luciferase reporter) viability, CellTiter-Fluor protease fluorescence, 24 h; hit rate 0.49% among 400,000; Potency, µM (series often up to 56.7 µM), most hits filed as cytotoxic; further: potency means the concentration at half of the fitted maximal effect; nearly all actives have a fitted effect of over 40% in size
uPA generation – cell surface uPA generation inhibition; Potency, µM (highest dose often 38.3 µM), without a hit: at the top dose activity change, negative = inhibition, most hits filed as inhibitors; cell surface uPA generation assay, qHTS; hit rate 0.31% among 330,000; active means well fitted inhibition curve with a large enough effect; inconclusive means small, poorly fitted or top-dose-only effect; inactive means no such curve, though single readings can be large or run the other way; tested in mouse RAW 264.7 cells; further: potency means the concentration at half of the fitted maximal effect; on the % scale 0 is the no-effect control and ±100 the full control effect; nearly all actives have a fitted effect of over 55% in size
Giardia kill – kills Giardia lamblia | Giardia lamblia trophozoite viability | activity change, % at 7.66 µM, hits read low | hit rate 0.15% among 340,000; in the data active means activity change below about -80%; inconclusive means between about -30% and that limit;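 further: parasites exposed to compound for two days anaerobically before the ATP read; on the % scale 0 is the no-effect control and ±100 the full control effect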
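Media and compound were dispensed first, then trophozoites at 100 cells/well; plates sat 48 hrs at 37 deg C without oxygen before ATP luminescence reagent was added and read after 15-30 min at room temperature.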
HepG2 tox-1 – kills HepG2 cells in TGF-b inhibitor counter-screen. hit rate 0.76% among 410,000. HepG2 CAGA-GFP viability, ATP luminescence, 18 h. Potency, µM (highest dose often 46.1 µM), for the others: top-dose activity change, negative = cytotoxicity, most hits filed as cytotoxic. AID 588856; further: potency means the concentration at half of the fitted maximal effect
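CellTiter-Glo luminescence gave cytotoxicity after 18 hours at 37 degrees C. The cells were HepG2 CAGA-GFP in 1% FBS DMEM, stimulated with 500 pg/mL TGF-beta after compound addition. %Activity was normalised to no-cell wells (complete cell-killing) and DMSO (no toxicity), and curves were fitted and classified.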
ATXN2 expr inh – inhibitors of ATXN2 expression | HEK-293 ATXN2-luciferase reporter, luminescence, 24 h | Potency, µM (top dose mostly 57 µM), inactives show at the top dose activity change, negative = inhibition, actives largely listed as inhibitors | hit rate 0.72% among 360,000; further: potency means the concentration at half of the fitted maximal effect; on the % scale 0 is the no-effect control and ±100 the full control effect; nearly all actives have a fitted effect of over 55% in size
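ATXN2-luciferase reporter cells (luciferase flanked by upstream and downstream ATXN2 gene portions) were treated 24 h at 37 °C with compounds at up to 57 uM. SteadyGlo luminescence gave expression; GF-AFC fluorescence gave viability.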
TGFb inhibitor – blocks TGF-b signaling | HepG2 CAGA-GFP TGF-b/SMAD3 reporter, GFP fluorescence, 18 h; TGF-beta stimulated, 500 pg/mL final | Potency, µM (titrated, usually from 46.1 µM), for the others: at the top dose activity, negative = inhibition, actives largely listed as inhibitors | hit rate 1.2% among 410,000; further: potency means the concentration at half of the fitted maximal effect; on the % scale 0 is the no-effect control and ±100 the full control effect; nearly all actives have a fitted effect of over 65% in size
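Using HEPG2 CAGA-GFP reporter cells at 1000 cells/well, we pinned test compounds, stimulated with recombinant TGF-beta (500 pg/mL final) and measured total well GFP after 18 h.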
TGFb CAGA inh – confirmation of TGF-b signaling inhibitors in HepG2 reporter cells. shares compounds with TGFb inhibitor. HepG2 CAGA-GFP TGF-b reporter, GFP fluorescence, 18 h; cells stimulated with TGF-beta, 500 pg/mL. Potency, µM (titrated, usually from 46.1 µM), for inactives: at the top dose activity, negative = inhibition, most hits filed as inhibitors. hit rate 63% among 1,600; further: potency means the concentration at half of the fitted maximal effect; on the % scale 0 is the no-effect control and ±100 the full control effect; nearly all actives have a fitted effect of over 65% in size
HepG2 tox-2 – counter-screen for TGF-b inhibitors: cytotoxicity in HepG2 cells; shares compounds with TGFb inhibitor; HepG2 CAGA-GFP viability, ATP luminescence, 18 h; cells stimulated with TGF-beta, 500 pg/mL; Potency, µM (highest dose often 46.1 µM), for the others: top-dose activity, negative = cytotoxicity, most hits filed as inhibitors; hit rate 27% among 1,600; further: potency means the concentration at half of the fitted maximal effect; on the % scale 0 is the no-effect control and ±100 the full control effect; nearly all actives have a fitted effect of over 70% in size
CCL64 TGFb inh – orthogonal confirmation of TGF-b inhibitors in CCL64 cells; CCL64 CAGA-GFP reporter, TGF-b stimulated, GFP fluorescence, 18 h; shares compounds with TGFb inhibitor; hit rate 41% among 1,600; Potency, µM (doses to about 46.1 µM), for inactives: at the highest dose activity, negative = inhibition, hits mostly inhibitors; further: potency means the concentration at half of the fitted maximal effect; nearly all actives have a fitted effect of over 65% in size
TGFb COP inh – blocks TGF-b signaling in HepG2 COP reporter | AID 720537 | hit rate 3% among 1,600 | Potency, µM (doses to about 46.1 µM), for inactives: at the highest dose activity, negative = inhibition, usual class: inhibitors | shares compounds with TGFb inhibitor | HepG2 COP-GFP TGF-b reporter, GFP fluorescence, 18 h; cells stimulated by added recombinant TGF-beta; further: potency means the concentration at half of the fitted maximal effect; nearly all actives have a fitted effect of over 70% in size
* = called active by the depositor; i = inactive; ? = inconclusive; . = no result shown; [ ] = another dose, or the depositor's remark. Unless noted, the call rests on the fitted dose curve; in most records, active means well fitted curve in the direction sought with a large enough effect; inconclusive means small, poorly fitted or top-dose-only effect, or another doubt; inactive means no such curve, though single readings can be large; an effect the other way counts as inactive or inconclusive.

SMILES	S2 tox	uPA generation	Giardia kill	HepG2 tox-1	ATXN2 expr inh	TGFb inhibitor	TGFb CAGA inh	HepG2 tox-2	CCL64 TGFb inh	TGFb COP inh
CCn1c(=O)c(C(=O)CN2CCN(S(=O)(=O)c3cc(C)ccc3C)CC2)c(N)n(Cc2ccccc2)c1=O	i	-7%	5	-14%	-23%	11µM*	12µM*	?	12µM*	66%
O=C(COc1cccc2ccccc12)Nc1ccc(Cl)cc1C(=O)O	i	-1%	-1	-17%	57%	11µM*	16µM*	8.2µM*	?	55%
CC(C)C(=O)N1CCN(c2ccc(NC(=O)c3ccc([N+](=O)[O-])o3)cc2Cl)CC1	i	-13%	-88*	-55%	?	7.9µM*	5.8µM*	21µM*	?	-7%
CC(=O)N1CCN(c2ccc(OCc3nn(C)c(C)c3-c3cccc4c(CCCOc5cc(C)c(Cl)c(C)c5)c(C(=O)O)n(Cc5cccnc5)c34)cc2)CC1	.	.	.	.	11%	.	.	.	.	.
COc1ccc(CSCC(=O)N/N=C/c2ccccc2O)cc1	i	0%	-4	-19%	25µM*	-22%	.	.	.	.
CCCCOc1ccc(CSCCNC(=S)Nc2ccccc2)cc1	?	-9%	-10	-17%	-24%	7.9µM*	?	-16%	9%	-10%
Cc1cc(Br)c(NC(=O)CCl)c(Br)c1	?	-1%	-10	-5%	16%	?	.	.	.	.
Cc1ccnc2ccc3ccccc3c12	.	.	.	1%	.	-17%	.	.	.	.
CCCc1nc2cccnc2n1C1CCN(C(=O)Cn2nccc2C)CC1	i	.	.	.	.	.	.	.	.	.
CN(CC(O)COC(c1ccccc1)c1ccccc1)C1CCCCC1 (stereo not drawn)	i	-3%	10	-32%	-11%	-27%	.	.	.	.
C[C@]12C=CC(=O)C=C1[C@@H](F)C[C@@H]1[C@@H]2[C@@H](O)C[C@@]2(C)[C@H]1CC[C@]2(O)C(=O)CO	i	.	.	.	-2%	.	.	.	.	.
O=S(=O)(/C(=C/c1ccc(C(F)(F)F)cc1)c1nc2ccccc2[nH]1)c1ccccc1	27µM*	-8%	-18	7.9µM*	?	5µM*	2.9µM*	2.6µM*	1.8µM*	?
O=S1(=O)CCOCCCN1Cc1ccc(F)cc1	.	.	.	-19%	.	8%	.	.	.	.
COc1ccc(OC)c(CNCc2c(C(=O)O)n(Cc3cccc(F)c3)c3cc(OC)ccc23)c1	?	.	.	0%	16%	1%	.	.	.	.
O=C(/C=C/c1ccc(NC(=O)c2ccccc2-c2ccccc2C(=O)O)cc1)c1ccccc1	i	11%	-3	-70%	.	?	.	.	.	.
O=[N+]([O-])c1ccc(/C=C/c2ccnc3ccccc23)cc1	.	.	.	-8%	.	-16%	.	.	.	.
Cc1ccsc1C(=O)N(Cc1cc2ccc(F)cc2nc1N1CCC(O)CC1)CC1CCCO1 (stereo not drawn)	i	.	.	.	.	.	.	.	.	.
O=[N+]([O-])c1cc(Cl)c2cccnc2c1O	?	-9%	-11	-26%	?	?	.	.	.	.
COC(=O)c1ccc(Cn2c(C)c(C(=O)NCc3ccc(Cl)c(Cl)c3)sc2=O)o1	i	.	.	-6%	?	13µM*	23µM*	-20%	-6%	0%
Cc1nc(SCC(=O)NCC2CCCO2)c2cc(-c3ccccc3)sc2n1 (stereo not drawn)	?	8.9µM*	3	-27%	22%	-18%	.	.	.	.
O=C(C[n+]1ccnc2ccccc21)c1ccc(Cl)cc1	.	.	.	-12%	.	-30%	.	.	.	.
Cc1c(C(=O)N2CCCCCC2)sc2ncnc(NCC3CCCO3)c12 (stereo not drawn)	i	.	.	.	.	.	.	.	.	.
COc1ccc(C2C(C#N)=C(N)N(Nc3ccccc3)C3=C2C(=O)CC(C)(C)C3)cc1C (stereo not drawn)	i	0%	-2	-1%	-23%	11µM*	21µM*	-25%	?	21%
CCCn1nc2cc(C(=O)NCCc3cccs3)ccc2c1OCC	i	8%	24	-12%	49%	?	-26%	-5%	-22%	-11%
O=c1c2ccccc2nc(/C=C/c2ccc([N+](=O)[O-])o2)n1CCCO	.	-3%	-88*	3.2µM*	4.5µM*	5.6µM*	3.3µM*	6.5µM*	5.8µM*	?
SMILES	S2 tox	uPA generation	Giardia kill	HepG2 tox-1	ATXN2 expr inh	TGFb inhibitor	TGFb CAGA inh	HepG2 tox-2	CCL64 TGFb inh	TGFb COP inh
Cc1cccc(OCC(=O)Nc2cc(C)c(O)c(-c3nc4ccccc4o3)c2)c1	.	.	.	6%	.	35%	.	.	.	.
CCC(C)NC(=O)c1ccc2nc(-c3ccco3)c(-c3ccco3)nc2c1 (stereo not drawn)	.	.	-9	-19%	.	-15%	.	.	.	.
COC(=O)[C@@H]1C[C@@H](NC(=O)c2cnsn2)CN1Cc1ccc(Cl)cc1	i	.	.	.	.	.	.	.	.	.
CN(CC(=O)Nc1cccc(S(=O)(=O)N2CCCC2)c1)CC(=O)Nc1ccc(Cl)c(C(F)(F)F)c1	?	-10%	6	-14%	?	16µM*	16µM*	?	29µM*	60%
Cc1ccc(S(=O)(=O)N(CC(=O)Nc2ccc(Cl)c([N+](=O)[O-])c2)C2CCCCC2)cc1	i	-12%	-12	-14%	2%	10µM*	?	-23%	?	28%
Cc1cc(C)n2nc(C(=O)NCC3Cc4cccc(-c5ccc(S(C)(=O)=O)cc5)c4O3)cc2n1 (stereo not drawn)	i	.	.	.	.	.	.	.	.	.
O=C(Nc1ccc([N+](=O)[O-])cc1)Nc1ccc(Cl)cc1F	i	-1%	2	2.8µM*	?	2.2µM*	?	?	4.1µM*	26%
